This passage reports fluorescence fold increase results from PubChem BioAssay AID709 (SRMLSC, 2007).

Each structure is given as a SMILES string. Screen size: about 65,000 compounds; about 3,600 (5.5%) were called active.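 How the source made its calls: active means at 10 µM, mean starting fluorescence two-fold or more over control wells; inactive means the rest.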 The full list was thinned out, with actives kept by preference. Where a SMILES comes first, the peptide text is derived from it. The star is where a group is joined. Bz = O=C(c1ccccc1)*

The nature of this assay: intrinsic fluorescence of library compounds, ex339/em460 – biochemical, MLSMR library, data from DPM-DC assay, artefact control, profiling panel (AID 709).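 Further: signal is the first read of a kinetic run.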 As to conditions: compound autofluorescence, ex339/em460 nm, NADH buffer; at 10 µM; stronger effect = higher value; 1 = no-compound wells, NADH background.
On to `CC(=O)NC1=NC(=O)CS1`, for which the fluorescence fold increase was 1.08 (inactive).

`COC(=O)c1cnn2c(C(F)(F)F)cc(-c3ccco3)nc12`: the fluorescence fold increase was 2.46 (active).

As for `O=C(NCc1ccccn1)c1ccc2nc(-c3ccco3)c(-c3ccco3)nc2c1`, the fluorescence fold increase was 1.72 (inactive).

For the molecule `Cc1occc1C(=O)Nc1cccc(Cn2cccn2)c1`, the fluorescence fold increase is 1.14 (inactive).

On to `CCCn1c(=O)c2[nH]c(C3CCCC3)nc2n(CCC)c1=O`, for which the fluorescence fold increase is 1.03 (inactive).

In the case of `COc1ccc(N2C(=O)c3cccc4cccc(c34)C2=O)nn1`, the fluorescence fold increase is 1.57 (inactive).

For `O=C1CC2(CCCCC2)Oc2ccc(OCC(=O)N3CCOCC3)cc21`, the fluorescence fold increase is 5.15 (active).

As for `O=C(NC(Cc1ccccc1)C(=O)N1CCCC1C(=O)O)c1ccccc1` (stereo not drawn) (Bz-Phe-Pro-OH; configuration not given here), the fluorescence fold increase is 0.84 (inactive).

Take `CCCCOc1ccccc1/C=c1/sc2nc(-c3oc4ccccc4c3C)nn2c1=O`: the fluorescence fold increase was 1.1 (inactive).

On to `COc1ccc(S(=O)(=O)Nc2ccc3c(c2)OCO3)cc1Cl`, for which the fluorescence fold increase was 1.03 (inactive).

With `Cc1ccccc1S(=O)(=O)Cc1ccc(C(=O)NCCN2CCCCC2C)o1` (configuration not stated), the fluorescence fold increase is 1.1 (inactive).

With `CCOc1ccccc1N(CC(=O)NC1CCCCC1)C(=O)CCCC(=O)Nc1ccccn1`, the fluorescence fold increase is 1.08 (inactive).

For the molecule `CCOC(=O)c1cc2occc2n1CC(=O)NC1CCC(C)CC1` (configuration not stated), the fluorescence fold increase is 1.03 (inactive).

On to `CCCCN(CCCC)C(=O)CCS(=O)(=O)c1ccc2c(c1)n(C)c(=O)c(=O)n2C`, for which the fluorescence fold increase is 1.23 (inactive).

On to `O=C(C1CCC(C(=O)N2CCCC2)CC1)N1CCCC1` (configuration not stated), for which the fluorescence fold increase was 1.02 (inactive).

Take `O=C(Cc1ccccc1)n1nc(-c2ccccc2)nc1NCc1ccco1`: the fluorescence fold increase was 1.13 (inactive).

Regarding `O=C1C=C(NCCNc2c(F)c(F)c(CO)c(F)c2F)CCC1`, the fluorescence fold increase was 1.14 (inactive).

Regarding `O=C(Nc1cccc(OCC(=O)N2CCOCC2)c1)C1CCCCC1`, the fluorescence fold increase is 1.05 (inactive).

`COc1cc(OC)cc(C(=O)Nc2ncc3c(n2)CC(C)(C)CC3=O)c1`: the fluorescence fold increase is 1.1 (inactive).

For the molecule `O=c1oc2cc(O)ccc2cc1-c1ccc(F)cc1`, the fluorescence fold increase is 3.81 (active).

On to `O=c1c2cc3c(=O)n(CC4CCCO4)c(=O)c3cc2c(=O)n1CC1CCCO1` (configuration not stated), for which the fluorescence fold increase was 1.07 (inactive).

On to `CCc1cc(=O)oc2cc(OCC(=O)N3CCCc4ccccc43)ccc12`, for which the fluorescence fold increase was 1.26 (inactive).

Take `O=C(NCc1ccco1)c1cnn2c(C(F)(F)F)cc(-c3ccco3)nc12`: the fluorescence fold increase is 1.6 (inactive).

With `CC1(C)CN=C(N2CCN(c3ncnc4sc5c(c34)CCCC5)CC2)S1`, the fluorescence fold increase was 1.03 (inactive).

As for `Clc1ccc(Cc2nnc(-c3cccs3)o2)cc1`, the fluorescence fold increase was 1.11 (inactive).

For `c1coc(CNc2ncnc3ccccc23)c1`, the fluorescence fold increase was 1.1 (inactive).

For `CCC(C)(NC(=O)c1ccccn1)C(=O)NC1CCCCC1` (configuration not stated), the fluorescence fold increase is 1.14 (inactive).

Regarding `COCCNC(=S)c1ccc(OC)cc1`, the fluorescence fold increase was 1.02 (inactive).

For `COc1ccc(-c2cc3ccc(OCc4nn[nH]n4)cc3oc2=O)cc1`, the fluorescence fold increase is 3.01 (active).

As to `O=C1CC(c2cccc(F)c2)C2=C(CCCC2=O)N1` (configuration not stated), the fluorescence fold increase is 1.17 (inactive).

`CCCn1c(O)c(CN2CCCC(C)C2)c(C)c(C#N)c1=O` (configuration not stated): the fluorescence fold increase is 1.26 (inactive).

Regarding `COc1ccc(Cl)cc1S(=O)(=O)N1CCN(CC(=O)C(C)(C)C)CC1`, the fluorescence fold increase was 0.9 (inactive).

With `CC(C)C1C2=C(CC(C)(C)CC2=O)ON1c1ccccc1` (configuration not stated), the fluorescence fold increase is 1.9 (inactive).

On to `COc1cccc(-c2nc3cc(C)ccc3o2)c1`, for which the fluorescence fold increase was 1.2 (inactive).

With `CCOC(=O)c1c(C)n(C)c2ccc(OC)c(NC(=O)CN3CCC4(CC3)OCCO4)c12`, the fluorescence fold increase was 1.04 (inactive).

On to `N#Cc1nc(COc2ccc(-c3ccccc3)cc2)oc1NCc1cccnc1`, for which the fluorescence fold increase is 1.07 (inactive).

For the molecule `CCCS(=O)(=O)N1CCC(C(=O)NCCc2ccc(OC)c(OC)c2)CC1`, the fluorescence fold increase was 1.09 (inactive).

Turning to `COc1ccc(-c2c3c(=O)n(C)c(=O)n(C)c3cn2-c2cccc(OC)c2)cc1`, the fluorescence fold increase was 1.94 (inactive).

Take `CC(=O)c1ccc(NC(=O)N[C@@H](Cc2ccccc2)C(=O)O)cc1`: the fluorescence fold increase was 1.09 (inactive).

With `C/C(O)=C\c1nc(=O)c2c(C)cc(C)nc2n1-c1ccccc1`, the fluorescence fold increase was 1.08 (inactive).

Regarding `CCOc1ccc2[nH]c(=O)c(C(c3nnnn3CCOC)N3CCOCC3)cc2c1` (configuration not stated), the fluorescence fold increase is 5.03 (active).

`N#Cc1c2c(c(-c3ccccc3)[nH]c1=O)CCCC2`: the fluorescence fold increase is 1.02 (inactive).

With `CCn1c(SCC(=O)NCc2ccco2)nnc1-c1ccc(N)cc1`, the fluorescence fold increase is 1.1 (inactive).

In the case of `CCNCc1cc2cc(C)ccc2[nH]c1=O`, the fluorescence fold increase was 1.39 (inactive).

`Cc1cc(C)nc(N2CCN(c3ncnc4c3oc3ccccc34)CC2)n1`: the fluorescence fold increase was 1.27 (inactive).

Turning to `Cc1cccc(N(CC(O)CN(C)C)S(=O)(=O)c2ccccc2)c1` (configuration not stated), the fluorescence fold increase is 1.08 (inactive).

For `O=C(Nc1cccc(NC(=O)N2CCN(c3ccccc3)CC2)c1)N1CCN(c2ccccc2)CC1`, the fluorescence fold increase is 1.06 (inactive).

`O=C(NC12CC3CC(CC(C3)C1)C2)N1CCCC(CO)C1` (configuration not stated): the fluorescence fold increase was 1.11 (inactive).

Consider `COC(=O)c1ccc2c(=O)n(CC3CCCO3)c(=S)[nH]c2c1` (configuration not stated), for which the fluorescence fold increase was 1.06 (inactive).

On to `O=C(Cn1nnc(-c2ccc3c(c2)OCO3)n1)NCc1ccco1`, for which the fluorescence fold increase was 1.15 (inactive).

In the case of `O=S(=O)(NCc1ccc2c(c1)OCO2)c1cccc2nsnc12`, the fluorescence fold increase was 1.04 (inactive).

For the molecule `COc1cccc(-c2cc3nc4c(c(N5CCC6(CC5)OCCO6)n3n2)CCCC4)c1`, the fluorescence fold increase was 1.74 (inactive).

Consider `Fc1c(F)c(C(F)(F)F)c(F)c(F)c1N1CCN(c2ccc3nnc(C(F)(F)F)n3n2)CC1`, for which the fluorescence fold increase was 1.93 (inactive).

Regarding `CC(C)NC(=O)CCCn1c(=S)[nH]c2cc3c(cc2c1=O)OCO3`, the fluorescence fold increase is 1.07 (inactive).

As for `COc1cc2c(cc1NC(=O)CN1CCN(S(=O)(=O)c3ccc(F)cc3)CC1)oc1ccccc12`, the fluorescence fold increase was 2.72 (active).

As to `Cc1cccc(NC(=O)CN2CCCN(S(=O)(=O)c3ccc(Br)s3)CC2)c1`, the fluorescence fold increase was 1.1 (inactive).

In the case of `Cc1cc(C)c2cc(CN(Cc3cccs3)Cc3nnnn3CC3CCCO3)c(=O)[nH]c2c1` (configuration not stated), the fluorescence fold increase is 1.16 (inactive).

Take `CC(C)(C)c1nc(NCC2CCCO2)c2nnn(Cc3ccccc3)c2n1` (configuration not stated): the fluorescence fold increase is 1.16 (inactive).

Take `O=C(NCc1ccc(Cl)c(Cl)c1)c1cccnc1`: the fluorescence fold increase is 0.91 (inactive).

Regarding `COc1ccc2oc(=O)c(C(=O)O)cc2c1`, the fluorescence fold increase is 3.98 (active).

Consider `Cc1ccc(C(=O)N2CCCCCC2)cc1Br`, for which the fluorescence fold increase was 1.08 (inactive).

For the molecule `CN(C)CCCn1c(N)c(C#N)c2nc(C#N)c(C#N)nc21`, the fluorescence fold increase was 3.35 (active).

For the molecule `Cc1nc(NC(=O)C23CCC(C)(C(=O)O2)C3(C)C)sc1C` (configuration not stated), the fluorescence fold increase is 1.02 (inactive).

For `CCOC(=O)c1ccc(COC(=O)c2cc(=O)[nH]c3ccccc23)o1`, the fluorescence fold increase was 2.1 (active).

Turning to `Cn1nc(-c2ccc(Cl)cc2)c2cc(C(=O)NCc3ccco3)sc21`, the fluorescence fold increase is 2.11 (active).

For the molecule `CCCC(=O)Nc1cc(OCC)c(NC(=O)NC2CCCCC2)cc1OCC`, the fluorescence fold increase is 1.11 (inactive).

For `CCCc1nc(-c2ccccc2O)n(-c2ccccc2)n1`, the fluorescence fold increase is 1.12 (inactive).

Turning to `CC(=O)Nc1cc2ccc(OC(C)=O)cc2oc1=O`, the fluorescence fold increase was 2.1 (active).

As for `CCc1ccc(CCC(=O)Nc2ccc(S(N)(=O)=O)cc2)o1`, the fluorescence fold increase is 1.08 (inactive).

Regarding `O=C(Nc1nccs1)C1CCCN1S(=O)(=O)c1cccc2cccnc12` (configuration not stated), the fluorescence fold increase is 1 (inactive).

With `COC(=O)c1cn(CC(=O)NCc2cccs2)c2ccccc12`, the fluorescence fold increase was 1.12 (inactive).

As for `COc1ccccc1N1CCN(C(=O)Cn2nnc(-c3cccs3)n2)CC1`, the fluorescence fold increase was 1.07 (inactive).

`c1ccc(-c2oc3ncnc(N4CCOCC4)c3c2-c2ccccc2)cc1`: the fluorescence fold increase is 2.38 (active).

Consider `CCOC(=O)c1cc2cc(C)ccc2[nH]1`, for which the fluorescence fold increase was 1.67 (inactive).

As to `CCOC(=O)c1cc(NC(=O)c2cccnc2)cc(C(=O)OCC)c1`, the fluorescence fold increase is 1.12 (inactive).

Take `Cc1ccc(C(c2nnnn2CS(=O)(=O)c2ccc(C)cc2)N2CCC(C(N)=O)CC2)cc1` (configuration not stated): the fluorescence fold increase is 1.03 (inactive).

On to `O=C1CCCc2c1[nH]c1ccc(Br)cc21`, for which the fluorescence fold increase was 1.13 (inactive).

Turning to `CN(C)CCCNc1c2c(c(C#N)c3nc4ccccc4n13)CCC2`, the fluorescence fold increase is 2.1 (active).

Regarding `C=CCNc1nnc(SCC(=O)N2CCCCC2)c2ccccc12`, the fluorescence fold increase is 2.26 (active).

Turning to `C=C(C)c1cccc(C(C)(C)NC(=O)N2CCN(c3ncccn3)CC2)c1`, the fluorescence fold increase was 1.1 (inactive).

In the case of `O=C(c1ccccc1-c1ccccc1)N1CCOCC1`, the fluorescence fold increase is 0.82 (inactive).

As for `CCOc1ccccc1-n1c(SCC(=O)N2CCCC2)nnc1-c1ccoc1C`, the fluorescence fold increase is 1.07 (inactive).

In the case of `Cc1ccc(CCn2c3c(c4ccccc42)CN(C)CC3)cn1`, the fluorescence fold increase is 1.12 (inactive).

On to `Cc1ccc2c(c1)c1ncn(CCC3=CCCCC3)c(=O)c1n2C`, for which the fluorescence fold increase was 2.08 (active).

On to `CCOC(=O)c1c(NC(=O)c2ccc(Br)o2)sc2c1CCCC2`, for which the fluorescence fold increase was 2.17 (active).

As to `CCOC(=O)c1ccc(NC(=O)CSc2ncccn2)cc1`, the fluorescence fold increase is 1.02 (inactive).

For the molecule `O=C(COc1ccc2oc3c(c2c1)CCCC3)Nc1ccccn1`, the fluorescence fold increase is 1.06 (inactive).

Consider `O=S(=O)(O)CCN1CCOCC1`, for which the fluorescence fold increase is 1.15 (inactive).

As to `O=C(CN1C(=O)CCC1=O)Nc1ccc(S(=O)(=O)N2CCOCC2)cc1`, the fluorescence fold increase is 1.15 (inactive).

Consider `O=C(COc1ccccc1)NCc1ccc2c(c1)OCO2`, for which the fluorescence fold increase is 1.08 (inactive).

Take `CCCSC1=C(C#N)C(c2ccccc2C)C(C(=O)OC)C(=O)N1` (configuration not stated): the fluorescence fold increase is 1.13 (inactive).

In the case of `Cc1cc(C(=O)O)c(S(C)(=O)=O)s1`, the fluorescence fold increase was 1.04 (inactive).

Consider `Cn1c(C(=O)NCCCN2CCCCC2)cc2sccc21`, for which the fluorescence fold increase is 1.19 (inactive).

Regarding `CC(=O)N1CC2(C)CN(C(C)=O)CC(C)(C1)C2=O`, the fluorescence fold increase is 1.11 (inactive).

Take `CN1CCc2c(sc3c2c(NCc2ccco2)nc2nnnn23)C1`: the fluorescence fold increase was 2.08 (active).

In the case of `COc1ccc(-n2nc3c(c2NC(=O)Cc2cccc(C)c2)CS(=O)C3)cc1` (configuration not stated), the fluorescence fold increase was 1.15 (inactive).

As to `CC(C)n1c(C(O)c2ccccc2)nc2ccccc21` (configuration not stated), the fluorescence fold increase is 1.13 (inactive).
